Screens from PubChem.
Giardia kill = Small Molecules that selectively kill Giardia lamblia: qHTS | Giardia lamblia trophozoite viability | activity change, % at 7.66 µM, hits read low | 340,000 compounds, 0.15% hits | AID 540267, 2011; in the data active means activity change below about -80%; inconclusive means between about -30% and that limit;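 further: parasites exposed to compound for two days anaerobically before the ATP read; on the % scale 0 is the no-effect control and ±100 the full control effect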
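Each well holds 100 Giardia trophozoites and compound. After two days (48 hrs) at 37 deg C in anaerobic conditions, ATP is quantified by luminescence.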
SW480 rerep = A quantitative high throughput screen for small molecules that induce DNA re-replication in SW480 colon adenocarcinoma cells; SW480 DNA re-replication, Hoechst DNA content imaging, 48 h; 340,000 compounds, 1.8% hits; Potency, µM (doses to about 46.1 µM), without a hit: at the top dose re-replication activation, actives largely listed as activators; further: potency means the concentration at half of the fitted maximal effect; % of control where 0% means no effect; nearly all actives have a fitted effect of over 55% in size
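Treated cells incubate 48 hr (37 C, 5% CO2), are stained 40 min with Hoechst, and nuclear fluorescence is enumerated; a rise in nuclei with high DNA signal marks re-replication.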
KB-V1 cytotox = qHTS assay for MDR1-selective chemotherapeutics: Primary screen using the drug-selected MDR subline cells KB-V1; AID 1347076, 2019; KB-V1 MDR cells viability, CellTiter-Glo, 72 h; Potency, µM (titrated, usually from 46.1 µM), actives largely listed as cytotoxic; 400,000 compounds, 3.4% hits; further: potency means the concentration at half of the fitted maximal effect; on the % scale 0 is the no-effect control and ±100 the full control effect; nearly all actives have a fitted effect of over 60% in size
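Following 72 h at 37 degrees C with compound, KB-V1 cell viability was read by CellTiter-Glo luminescence, medium being phenol-red-free DMEM plus 10% FBS; concentration-response parameters came from normalized, curve-fitted qHTS data.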
MCF10A rereplic = A quantitative high throughput screen for small molecules that induce DNA re-replication in MCF 10a normal breast cells | MCF 10A DNA re-replication, Hoechst nuclear intensity, 48 h | Potency, µM (series often up to 46.1 µM), inactives show at the top dose activity, positive = re-replication, hits mostly activators | 350,000 compounds, 2.9% hits | AID 624296, 2012; further: potency means the concentration at half of the fitted maximal effect; % of control where 0% means no effect; nearly all actives have a fitted effect of over 50% in size
KB-3-1 cytotox = qHTS assay for MDR1-selective chemotherapeutics: Primary screen using the parental adenocarcinoma cell KB-3-1; 400,000 compounds, 1.4% hits; Potency, µM (series often up to 46.1 µM), most hits filed as cytotoxic; AID 1347075, 2019; KB-3-1 viability, CellTiter-Glo ATP luminescence, 72 h; further: potency means the concentration at half of the fitted maximal effect; on the % scale 0 is the no-effect control and ±100 the full control effect; nearly all actives have a fitted effect of over 60% in size
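Viability of parental KB-3-1 cells, measured by CellTiter-Glo luminescence, followed a 72 h incubation at 37 °C with pinned compounds in phenol-red-free DMEM containing 10% FBS.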
ASM inhibitor = Inhibitors of Secretory Acid Sphingomyelinase (S-ASM): qHTS | Sphingomyelin phosphodiesterase (Homo sapiens), P17405 | placental ASM, HMU-PC fluorogenic substrate, 60 min | Potency, µM (titrated, usually from 57.5 µM), for inactives: at the highest dose activity change, negative = inhibition, most hits filed as inhibitors | 340,000 compounds, 0.006% hits | AID 504937, 2011; further: potency means the concentration at half of the fitted maximal effect
Target sequence (P17405 47-631 limits assumed): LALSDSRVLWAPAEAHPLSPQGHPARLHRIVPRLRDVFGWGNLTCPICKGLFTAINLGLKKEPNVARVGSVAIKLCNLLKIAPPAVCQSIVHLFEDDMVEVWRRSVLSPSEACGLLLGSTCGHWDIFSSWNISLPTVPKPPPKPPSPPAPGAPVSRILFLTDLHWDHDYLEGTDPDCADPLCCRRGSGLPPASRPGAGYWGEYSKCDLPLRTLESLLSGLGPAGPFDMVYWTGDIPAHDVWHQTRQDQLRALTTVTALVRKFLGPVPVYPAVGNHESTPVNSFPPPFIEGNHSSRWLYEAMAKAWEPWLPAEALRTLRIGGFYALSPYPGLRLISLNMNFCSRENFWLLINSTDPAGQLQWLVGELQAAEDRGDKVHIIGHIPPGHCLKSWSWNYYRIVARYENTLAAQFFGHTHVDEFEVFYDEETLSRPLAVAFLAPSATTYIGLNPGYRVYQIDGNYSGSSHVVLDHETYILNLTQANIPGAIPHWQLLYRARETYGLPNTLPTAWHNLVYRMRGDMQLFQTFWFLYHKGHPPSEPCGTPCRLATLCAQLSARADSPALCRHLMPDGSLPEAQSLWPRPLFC
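Fluorogenic HMU-PC substrate (9 uM final) is turned over by placental ASM in 60 min at 37 C after a 10 min compound preincubation. Reaction ended by alkaline stop (pH 10), with fluorescence read at 386/447 nm.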
* hit, by the source's call; i = inactive; ? = inconclusive; · = not tested or not shown. Only some compounds are listed: those with a hit (about 6.9% of all), similar ones and a draw of the others. Unless noted, the call rests on the fitted dose curve; in most records, active means well fitted curve in the direction sought with a large enough effect; inconclusive means small, poorly fitted or top-dose-only effect, or another doubt; inactive means no such curve, though single readings can be large; an effect the other way counts as inactive or inconclusive.

SMILES	Giardia kill	SW480 rerep	KB-V1 cytotox	MCF10A rereplic	KB-3-1 cytotox	ASM inhibitor
CC(C)(C)c1ccc(-c2nnc(NC(=O)Nc3ccc4ccccc4c3)s2)cc1	·	·	i	·	?	·
C[S+](C)CC(=O)c1ccc2ccccc2c1	·	·	?	·	i	·
CCC(=O)OCC(=O)c1cc(C)n(-c2ccc(Br)cc2)c1C	39	0%	15µM*	-6%	?	-4%
COc1ccc(S(=O)(=O)N2CCN(C(=O)c3c(C)nn(-c4ccccc4)c3C)CC2)cc1	5	-2%	13µM*	5%	i	9%
O=C(COc1ccccc1F)Nc1cc(S(=O)(=O)Nc2cccc(Cl)c2)ccc1O	-14	-8%	?	24%	i	0%
COc1ccc(CC(=O)c2ccc(OC)c(OC)c2C)cc1OC	-3	?	2.3µM*	0%	6.5µM*	0%
COc1ccc(S(=O)(=O)N(CC(=O)N(C)Cc2ccccc2)c2ccc(Cl)cc2)cc1	·	·	i	·	i	·
Cc1oc(-c2ccccc2F)nc1CS(=O)(=O)CC(=O)N1CCN(c2ccc(Cl)cc2)CC1	·	·	i	·	16µM*	·
Cc1ccc2nc(Nc3nc(CSc4nnc(C)s4)cc(=O)[nH]3)nc(C)c2c1	-10	?	23µM*	1%	?	-2%
Cc1cc(CN2CCCC(CNC(=O)c3ccc(F)cc3)C2)cc(C)c1O (centres undefined)	-5	?	i	23µM*	i	-5%
CCc1ccc(-c2cc(C(F)(F)F)n3nc(C(=O)Nc4cnn(Cc5ccc(C)cc5)c4)cc3n2)s1	2	16%	3.7µM*	?	i	181%
O=C(CN1CCN(CCC(=O)Nc2ccccc2F)CC1)Nc1ccc(Cl)cc1	-2	-3%	4.6µM*	3%	i	0%
Nc1cccc([N+](=O)[O-])c1	-2	-15%	?	3%	i	-3%
CN=C(N)NC(=O)Nc1c(C)cccc1C	2	16µM*	i	0%	i	1%
CCN(C(=O)CSc1nc2ccccc2n1Cc1ccc(C(=O)OC)cc1)c1ccccc1	·	·	i	·	i	·
CCOC(=O)c1cccc(NC(=O)CSc2nc3ccccc3c(=O)n2CC)c1	-13	-8%	2.3µM*	4%	i	-7%
COc1cccc(NC(=O)CCc2nc3c(C)nn(-c4ccc(C)cc4)c3n(C)c2=O)c1	·	·	i	·	i	·
CCN1CCN(c2ccc(S(=O)(=O)N3CCCCC3)cc2NC(=O)c2ccc(C)c(C)c2)CC1	-1	1%	i	0%	i	-1%
CCN(CC)C(=O)CSc1nc2ccccc2c(=O)n1OC(C)C	-12	-3%	2.6µM*	-1%	i	-1%
COc1ccc(C(=O)CCN2CCN(c3ccccc3F)CC2)cc1	2	?	i	5.8µM*	i	-1%
O=C(Cc1ccc(OCCCCc2ccccc2)cc1)NO	·	·	i	·	i	·
O=C(c1ccccc1)c1sc(N2CCOCC2)nc1-c1ccccc1	-10	0%	i	5%	i	-5%
CCOc1cc(C(=O)Nc2ccc(C)cc2C)ccc1OCC(=O)N1CCCCC1	0	-1%	i	-3%	i	5%
Cc1cccc(N2C(S)=C(C#N)C(=O)NC2c2ccco2)c1 (centres undefined)	-2	-1%	?	?	i	0%
Cc1ccc(C(=O)/C=C/c2ccc3ncccc3c2)cc1	-3	?	i	18µM*	i	-1%
SMILES	Giardia kill	SW480 rerep	KB-V1 cytotox	MCF10A rereplic	KB-3-1 cytotox	ASM inhibitor
O=C(CCc1ccccc1)NC(NC(=S)Nc1ccc(Cl)cc1)C(Cl)(Cl)Cl (centres undefined)	-1	?	i	7%	18µM*	0%
Cc1ccc(N2CC(c3nnc(Cc4ccc(F)cc4)o3)CC2=O)cc1 (centres undefined)	·	·	i	·	i	·
Cc1ccc(C(=O)/C=C/c2cn(CC(O)CN3CCOCC3)c3ccccc23)cc1 (centres undefined)	8	21µM*	i	13µM*	?	174%
COc1ccc(OC)c2[nH]c(=O)c(CCNS(=O)(=O)c3ccccc3)cc12	0	-5%	16µM*	-9%	i	0%
Cc1cccc(Nc2ncnc3ccc(Br)cc23)c1	17	20%	i	-3%	i	-4%
COCCNC(=O)C(=O)c1c(-c2ccccc2)[nH]c2ccccc12	1	-5%	i	-8%	i	4%
Cc1nn(CCC(=O)NNC(=S)NCC(C)C)c(C)c1Br	-3	3.7µM*	i	-4%	i	3%
CN(CC(=O)Nc1cccc(F)c1)C(=O)/C=C/c1ccc(S(=O)(=O)N2CCCCCC2)cc1	9	7%	18µM*	8%	i	-2%
C=CCn1c(C)cc(C(=O)CSc2nnc(Cc3ccccc3)o2)c1C	-11	10%	i	23%	i	-3%
CCn1c(C)nc2cc(S(N)(=O)=O)ccc21	-20	18%	i	13µM*	i	1%
CCOc1cc(NC(=O)CC(C)C)c(OCC)cc1NC(=O)CCn1nnc2ccccc21	0	-2%	4.1µM*	-2%	?	4%
Cc1c(C(=O)N(C)Cc2ccc(F)cc2)sc(=O)n1Cc1ccccc1C#N	·	·	?	·	i	·
COc1ccccc1CNC(=O)CN1C(=O)CCc2cc(S(=O)(=O)N3CCCCC3)ccc21	·	·	i	·	i	·
Cc1ccc(NCc2nnc(SCC(=O)N3c4ccccc4Sc4ccccc43)o2)c(C)c1	4	-127%	6.5µM*	-1%	i	-3%
CC(=O)c1c(C)nc2sc3c(=N)n(N)cnc3c2c1-c1ccc(Cl)cc1	2	-71%	18µM*	10%	?	0%
COc1cccc(O)c1CN1CCC(C(=O)Nc2ccc(-c3cccc(C)c3)cc2)CC1	0	?	?	?	18µM*	?
COc1ccc(NC(=O)C2CCN(c3cc(C)nc4c(-c5ccc(Cl)cc5)c(C)nn34)CC2)cc1	·	·	i	·	i	·
Cc1ccc(C(=O)N/C(=C/c2ccc(-c3cccc([N+](=O)[O-])c3)o2)C(=O)NC(C)(C)C)cc1	-7	12%	i	7%	i	·
